Experimental data as given in paper PMC13423814.

How the values were obtained:
Peroxiredoxin-1 = Peroxiredoxin-1 (UniProt Q06830)
[1] = target: DNA replication licensing factor MCM2 (UniProt P49736)
Histone H4 = Histone H4 (UniProt P62805)
[2] = target: Serine/arginine-rich splicing factor 1 (UniProt Q07955)
Serine/arginine-rich splicing factor 1, sequence (Q07955 whole entry): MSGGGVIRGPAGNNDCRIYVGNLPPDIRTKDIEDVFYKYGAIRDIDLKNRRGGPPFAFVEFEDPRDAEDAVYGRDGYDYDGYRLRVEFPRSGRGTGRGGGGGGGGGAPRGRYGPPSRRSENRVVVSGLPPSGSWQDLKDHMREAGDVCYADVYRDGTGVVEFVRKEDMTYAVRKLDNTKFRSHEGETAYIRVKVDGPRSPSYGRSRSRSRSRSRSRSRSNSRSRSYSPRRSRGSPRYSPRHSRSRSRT

Peroxiredoxin-1, sequence (Q06830 whole entry): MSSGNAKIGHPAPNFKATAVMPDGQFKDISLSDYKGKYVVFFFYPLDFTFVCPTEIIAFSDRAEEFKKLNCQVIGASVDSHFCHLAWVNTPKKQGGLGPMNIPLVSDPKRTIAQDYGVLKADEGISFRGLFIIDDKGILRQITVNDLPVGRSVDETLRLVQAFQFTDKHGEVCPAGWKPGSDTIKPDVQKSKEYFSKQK
DNA replication licensing factor MCM2, sequence (P49736 whole entry): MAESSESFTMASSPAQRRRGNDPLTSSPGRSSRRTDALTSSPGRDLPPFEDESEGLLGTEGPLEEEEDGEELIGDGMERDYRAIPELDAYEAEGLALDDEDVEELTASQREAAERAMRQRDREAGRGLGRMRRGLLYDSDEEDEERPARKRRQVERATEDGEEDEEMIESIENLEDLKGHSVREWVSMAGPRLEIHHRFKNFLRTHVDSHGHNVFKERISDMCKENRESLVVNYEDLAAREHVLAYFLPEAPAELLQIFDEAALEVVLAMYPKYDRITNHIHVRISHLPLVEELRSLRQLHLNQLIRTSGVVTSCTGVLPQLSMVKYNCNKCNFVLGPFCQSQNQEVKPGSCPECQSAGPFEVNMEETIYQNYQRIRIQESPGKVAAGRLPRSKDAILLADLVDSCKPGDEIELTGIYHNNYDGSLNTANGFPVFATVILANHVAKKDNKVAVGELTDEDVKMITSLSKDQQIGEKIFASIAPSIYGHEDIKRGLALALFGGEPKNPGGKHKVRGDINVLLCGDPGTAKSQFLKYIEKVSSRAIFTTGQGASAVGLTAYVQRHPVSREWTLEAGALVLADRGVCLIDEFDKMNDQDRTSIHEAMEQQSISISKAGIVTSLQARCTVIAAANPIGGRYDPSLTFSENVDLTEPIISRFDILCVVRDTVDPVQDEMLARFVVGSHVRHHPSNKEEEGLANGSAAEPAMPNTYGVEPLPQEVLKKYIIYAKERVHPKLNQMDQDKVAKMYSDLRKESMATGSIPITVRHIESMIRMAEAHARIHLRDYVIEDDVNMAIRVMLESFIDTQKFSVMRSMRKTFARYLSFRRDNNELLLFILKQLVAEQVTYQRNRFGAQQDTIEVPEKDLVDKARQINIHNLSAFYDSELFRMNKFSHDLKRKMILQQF

Putative keratin-87 protein, A6NCN2 was tested, and the “listed as a hit” value (Peroxiredoxin-1) was “yes”.
With “DNA replication licensing factor MCM3, P25205” the “listed as a hit” value [1] was “yes”.
With Prelamin-A/C, P02545 the “listed as a hit” value (Histone H4) was “yes”.
With “RNA-binding motif protein, X chromosome, P38159” the “listed as a hit” value [2] was “yes”.
